Screens as filed in PubChem.
Most compounds without a hit are left out; they make up all but 1.2% or so of the library.
PI4K2A inh: blocks human PI4K2A kinase activity | Q9BTU6 | purified PI4K2A, ADP-Glo luminescence, 1 h; active compounds read low | activity change, negative = inhibition, % at 76.9 µM | 420,000 tested, 0.13% active | AID 1346378; in the data active = activity change below about -50%; inconclusive = mostly about -30% to -49%;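 note: -100% = wells without enzyme as full effect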
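Compounds are screened against recombinant PI4K2A using PI as substrate and ATP, the latter dispensed at 300 microM. Reactions run one hour at ambient temperature before ADP-Glo detection; full inhibition defined by wells lacking enzyme.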
PKM2 act: PKM2 (human) enzyme activation | P14618 | purified PKM2, Kinase-Glo ATP luminescence, activation; response scale: 0% is enzyme alone, no compound | Potency, µM (top dose mostly 57.5 µM), inactives show top-dose activation, hits mostly activators | 260,000 tested, 0.34% active | AID 1631; note: potency is the fitted concentration of half-maximal effect; % is set by controls: 0 for no effect and ±100 for the full control effect; nearly all actives have a fitted effect of over 55% in size
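Purified hPK-M2 (>95% pure) converted ADP (0.1 mM final) to ATP with 0.5 mM PEP in 50 mM imidazole pH7.2, KCl, MgCl2, Tween 20, BSA; 1 h at room temperature. ATP detected by Kinase-Glo luminescence.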
GALK inh: blocks human galactokinase activity; 270,000 tested, 0.007% active; Purified GALK, Kinase-Glo residual ATP luminescence; P51570; Potency, µM (top dose mostly 57.5 µM), inactives show at the top dose activity change, negative = inhibition, hits mostly inhibitors; note: potency is the fitted concentration of half-maximal effect; % is set by controls: 0 for no effect and ±100 for the full control effect
Target sequence (P51570 whole entry, looked up): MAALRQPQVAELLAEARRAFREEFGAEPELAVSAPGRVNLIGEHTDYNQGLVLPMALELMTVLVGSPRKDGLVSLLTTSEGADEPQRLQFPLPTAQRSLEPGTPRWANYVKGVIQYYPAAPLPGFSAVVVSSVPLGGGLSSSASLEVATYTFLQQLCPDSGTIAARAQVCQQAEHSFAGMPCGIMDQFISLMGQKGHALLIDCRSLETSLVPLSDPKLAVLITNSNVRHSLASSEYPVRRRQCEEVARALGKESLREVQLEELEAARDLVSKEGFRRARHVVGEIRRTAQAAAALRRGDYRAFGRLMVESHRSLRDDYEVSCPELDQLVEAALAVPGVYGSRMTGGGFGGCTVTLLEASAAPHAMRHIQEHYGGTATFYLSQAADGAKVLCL
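5 nM enzyme, 35 uM ATP, 100 uM galactose, 20 mM HEPES pH8.0, 5 mM MgCl2; 1 h RT; residual ATP by Kinase-Glo Plus luminescence, qHTS format.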
TrxR1 inh-1: blocks rat thioredoxin reductase 1; O89049; recombinant rTrxR1, NADPH fluorescence consumption, selenite substrate; Potency, µM (highest dose often 114 µM), without a hit: at the top dose activity change, negative = inhibition, actives largely listed as inhibitors; 390,000 tested, 1% active; note: potency is the fitted concentration of half-maximal effect; % is set by controls: 0 for no effect and ±100 for the full control effect; nearly all actives have a fitted effect of over 65% in size
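Rat TrxR1 (90 nM in the dispensed reagent) was pre-reduced with 400 uM NADPH for 5 min at room temperature, then incubated with compound for 15 min. After 400 uM selenite was added, NADPH fluorescence (Ex 340/Em 450 nm) was followed for 8 min.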
TrxR1 substrate: substrates of rat thioredoxin reductase 1; 390,000 tested, 0.01% active; Potency, µM (series often up to 114 µM), for inactives: at the top dose activity change, negative = substrate turnover; purified TrxR1 substrate turnover, NADPH consumption readout; O89049; note: potency is the fitted concentration of half-maximal effect; % is set by controls: 0 for no effect and ±100 for the full control effect; nearly all actives have a fitted effect of over 50% in size
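Rat TrxR1, dispensed at 90 nM, was prereduced with 400 uM NADPH (final) for 5 min at ~22 deg C, then incubated with compound 15 min before 400 uM selenite. A first-read NADPH fluorescence drop versus no-compound background flagged substrates.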
TRb SRC2 Alpha: disrupts human TRb binding to SRC2 peptide in AlphaScreen. Potency, µM. AlphaScreen TRb LBD-SRC2 peptide binding, luminescence. 30 tested, 50% active. shares compounds with TrxR1 inh-1; calls by dose curve
HepG2 tox: reduces HepG2 viability in TRb-SRC2 counter-screen; shares compounds with TrxR1 inh-1; 40 tested, 50% active; HepG2 viability, ATP luminescence (CellTiter-Glo), 72 h; Potency, µM; calls by dose curve
AR SRC2 FP: disrupts human androgen receptor binding to SRC2 peptide. shares compounds with TrxR1 inh-1. AR-LBD Tx-SRC2-3 fluorescence polarization, 3 h. calls only. 25 tested, under 10 active. AID 2448; call rule not given here
PPARg DRIP2 FP: selectivity of TRb-SRC2 inhibitors: human PPARgamma coactivator binding inhibition. shares compounds with TrxR1 inh-1. PPARg LBD / Texas Red DRIP-2 peptide, fluorescence polarization, 3 h. Potency, µM. 25 tested, under 10 active. AID 2449; calls by dose curve
VDR SRC2 FP: disrupts human vitamin D receptor binding to SRC2 peptide. 25 tested, under 10 active. shares compounds with TrxR1 inh-1. VDR LBD/SRC2-3 peptide, fluorescence polarization, 3 h. Potency, µM; calls by dose curve
TRb SRC2 FluoFP: TRb-SRC2 (human) inhibition, fluorescein FP confirmation. 20 tested, under 10 active. Potency, µM. shares compounds with TrxR1 inh-1. AID 2487. TRb LBD / fluorescein-SRC2 peptide, fluorescence polarization; call rule not given here
GR inh: inhibits human glutathione reductase in TrxR1 counterassay; shares compounds with TrxR1 inh-1; purified GR, DTNB reduction absorbance 405 nm kinetic; activity change, negative = inhibition, % at 57.1 µM; 55 tested, under 10 active
TrxR1 inh-2: blocks rat thioredoxin reductase 1 in hit validation | shares compounds with TrxR1 inh-1 | recombinant TrxR1, NADPH fluorescence consumption, selenite substrate | Potency, µM, usual class: inhibitors | 55 tested, 50% active | AID 652023
TrxR1 insulin: TrxR1 inhibitors: insulin reduction mechanism-of-action test | 55 tested, 20% active | TrxR1 Trx-coupled insulin reduction, NADPH absorbance 340 nm | Potency, µM | shares compounds with TrxR1 inh-1;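 active = compounds with a measured potency under 100 micromolar; inconclusive = filed, but no rule given; inactive = potency at or above that, or unmeasurable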
TrxR1 inh-3: rat thioredoxin reductase 1 inhibition, DTNB assay | shares compounds with TrxR1 inh-1 | purified TrxR1, DTNB reduction, A412 | Potency, µM | 55 tested, 90% active | AID 652256;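 active = a half-inhibiting concentration could be measured and was below 100 µM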
The depositor's hits bear a star; [ ] = remark or other dose. Unless noted, calls come from the whole dose curve; as a rule, active = well fitted curve in the direction sought with a large enough effect; inconclusive = small, poorly fitted or top-dose-only effect, or another doubt; inactive = no such curve, though single readings can be large; an effect the other way counts as inactive or inconclusive.

Results for COc1ccc(-c2nc(-c3ccccn3)ncc2S(C)(=O)=O)cc1 ?
PI4K2A inh: 1; PKM2 act: 3%; GALK inh: -3%; TrxR1 inh-1: -2%[57.1 µM]; TrxR1 substrate: 2%[57.1 µM]

How did COC(=O)c1ccccc1S(=O)(=O)N(Cc1ccco1)Cc1cc2cc(OC)ccc2[nH]c1=O do in these assays?
PI4K2A inh: 1; PKM2 act: 10%; GALK inh: 1%; TrxR1 inh-1: 10µM*; TrxR1 substrate: 24%; GR inh: 0; TrxR1 inh-2: 6*; TrxR1 insulin: inactive; TrxR1 inh-3: 7.4µM*

How did COC(=O)[C@]12C[C@H](CC(=O)NCC3CCCCC3)C(=O)N(Cc3cccc4ccccc34)C1=C[C@H](COCc1ccccc1)O[C@@H]2C do in these assays?
PI4K2A inh: -3

Results for CCC(C)(C)n1nnnc1C(c1ccc(O)cc1)N1CCc2ccccc2C1 (stereo unspecified) ?
PI4K2A inh: -1; PKM2 act: 0%; GALK inh: 5%; TrxR1 inh-1: 16µM*; TrxR1 substrate: 7%[57.1 µM]; GR inh: -21; TrxR1 inh-2: 7.5*; TrxR1 insulin: inactive; TrxR1 inh-3: 0.24µM*

Results for Cc1ccc(Nc2c(-c3ccc(C)o3)nc3cnccn23)cc1 ?
PI4K2A inh: -8; PKM2 act: 11µM*; GALK inh: 2%; TrxR1 inh-1: 4µM*; TrxR1 substrate: 13%[57.1 µM]; GR inh: -12; TrxR1 inh-2: inconclusive; TrxR1 insulin: inactive; TrxR1 inh-3: 2µM*

Results for Cc1ccc(/C=C/C(=O)N2CCN(c3ccc(F)cc3)CC2)o1 ?
PI4K2A inh: -2; PKM2 act: 19%; GALK inh: 0%; TrxR1 inh-1: -32%; TrxR1 substrate: -11%

Results for CCOC(=O)C1CCN(C(c2ccccn2)c2c(C)[nH]c3ccccc23)CC1 (stereo unspecified) ?
PI4K2A inh: 4; PKM2 act: -2%; GALK inh: -2%; TrxR1 inh-1: 2.5µM*; TrxR1 substrate: 1%; GR inh: -25; TrxR1 inh-2: 1.5*; TrxR1 insulin: inactive; TrxR1 inh-3: 0.19µM*

Results for CS(=O)(=O)c1ccc(C(=O)OCC(=O)N2CCC(Cc3ccccc3)CC2)cc1[N+](=O)[O-] ?
HepG2 tox: 9µM*

How did O=C(CCS(=O)(=O)c1ccc(Cl)cc1)N1CCN(c2ccc(F)cc2)CC1 do in these assays?
PI4K2A inh: -12; TrxR1 inh-1: -9%; TrxR1 substrate: -4%

What do the screens show for `COCCn1nnnc1C(c1ccc(O)c(OC)c1)N1CCc2ccccc2C1` (stereo unspecified)?
PI4K2A inh: -7; PKM2 act: 13%; GALK inh: -2%; TrxR1 inh-1: 5.6µM*; TrxR1 substrate: 20%[57.1 µM]; GR inh: 0; TrxR1 inh-2: 4.7*; TrxR1 insulin: inactive; TrxR1 inh-3: 0.27µM*

Results for COCc1oc2ccc(NS(=O)(=O)c3ccc(C)cc3)cc2c1C(=O)OC ?
PI4K2A inh: -4; TrxR1 inh-1: 28%; TrxR1 substrate: 7%

How did CNC(=O)c1c(I)c(NC(=O)CCCCC(=O)Nc2c(I)c(C(=O)O)c(I)c(C(=O)NC)c2I)c(I)c(C(=O)O)c1I do in these assays?
PI4K2A inh: -2

How did CCCC1CCN(C(=O)COC(=O)c2ccc(S(C)(=O)=O)c([N+](=O)[O-])c2)CC1 do in these assays?
HepG2 tox: 6.6µM*

How did COc1cc(C(c2nnnn2C(C)(C)C)N2CCN(c3nc4ccccc4s3)CC2)ccc1O (stereo unspecified) do in these assays?
PI4K2A inh: 4; PKM2 act: 25µM*; GALK inh: 2%; TrxR1 inh-1: 13µM*; TrxR1 substrate: 10%[57.1 µM]; GR inh: -3; TrxR1 inh-2: inconclusive; TrxR1 insulin: inactive; TrxR1 inh-3: 0.16µM*

How did CS(=O)(=O)c1ccc(C(=O)OCC(=O)N2Cc3ccccc3C2)cc1[N+](=O)[O-] do in these assays?
HepG2 tox: 20µM*

Results for CC(=O)Oc1ccc(N2C(=O)C3C(C2=O)C2(C)C=CC3(C)O2)cc1 (stereo unspecified) ?
PKM2 act: 24%; GALK inh: -1%

Results for Cc1sc2ccccc2[n+]1CCCCBr ?
TrxR1 inh-1: 179%; TrxR1 substrate: 5%

Results for CC1CCCCN1C(=O)COC(=O)c1ccc(S(C)(=O)=O)c([N+](=O)[O-])c1 (stereo unspecified) ?
TrxR1 inh-1: 10µM*; TrxR1 substrate: -1%; TRb SRC2 Alpha: 19µM*; HepG2 tox: 22µM*; AR SRC2 FP: inactive; PPARg DRIP2 FP: inactive; VDR SRC2 FP: inactive; TRb SRC2 FluoFP: 9.1µM*
